IL1B secr inh: inhibitors of inflammasome signaling (IL-1 beta secretion); activity change, % at 57.5 µM; 4.7% of 360,000 active; THP-1 LPS/ATP IL-1B secretion, AlphaLISA, 16 h; stronger effect = lower value; in the data active = activity change below about -50%; inconclusive = mostly about -30% to -49%
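Secreted IL-1B measured by AlphaLISA bead assay after 16 h compound exposure of THP-1 cells; compounds (final up to 57.5 uM) added 1 h before LPS (250 ng/mL) and ATP (1.25 mM) stimulation; lower signal means less secretion.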
DT40 TDP1 no CPT: qHTS for Inhibitors of human tyrosyl-DNA phosphodiesterase 1 (TDP1): qHTS in cells in absence of CPT; DT40 Tdp1-/- hTDP1 cells, no CPT, ATP luminescence, 48 h; 15% of 420,000 active; AID 686978, 2013; Potency, µM (titrated, usually from 46.2 µM), without a hit: top-dose activity change, negative = growth inhibition, most hits filed as inhibitors; note: potency is the fitted concentration of half-maximal effect; nearly all actives have a fitted effect of over 55% in size
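A cellular qHTS used chicken DT40 cells lacking endogenous Tdp1 but carrying stably transfected human TDP1. Compounds were applied without camptothecin, and cell growth kinetics were judged by ATP-dependent luminescence after ≥48 hr.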
TDP1 inh: inhibitors of human tyrosyl-DNA phosphodiesterase TDP1; 0.28% of 350,000 active; Q9NUW8; Potency, µM (highest dose often 130 µM), for the others: at the top dose activity change, negative = inhibition, actives largely listed as inhibitors; recombinant TDP1, AlphaScreen DNA substrate cleavage; AID 485290; note: potency is the fitted concentration of half-maximal effect; nearly all actives have a fitted effect of over 40% in size
Target sequence (Q9NUW8 whole entry, looked up): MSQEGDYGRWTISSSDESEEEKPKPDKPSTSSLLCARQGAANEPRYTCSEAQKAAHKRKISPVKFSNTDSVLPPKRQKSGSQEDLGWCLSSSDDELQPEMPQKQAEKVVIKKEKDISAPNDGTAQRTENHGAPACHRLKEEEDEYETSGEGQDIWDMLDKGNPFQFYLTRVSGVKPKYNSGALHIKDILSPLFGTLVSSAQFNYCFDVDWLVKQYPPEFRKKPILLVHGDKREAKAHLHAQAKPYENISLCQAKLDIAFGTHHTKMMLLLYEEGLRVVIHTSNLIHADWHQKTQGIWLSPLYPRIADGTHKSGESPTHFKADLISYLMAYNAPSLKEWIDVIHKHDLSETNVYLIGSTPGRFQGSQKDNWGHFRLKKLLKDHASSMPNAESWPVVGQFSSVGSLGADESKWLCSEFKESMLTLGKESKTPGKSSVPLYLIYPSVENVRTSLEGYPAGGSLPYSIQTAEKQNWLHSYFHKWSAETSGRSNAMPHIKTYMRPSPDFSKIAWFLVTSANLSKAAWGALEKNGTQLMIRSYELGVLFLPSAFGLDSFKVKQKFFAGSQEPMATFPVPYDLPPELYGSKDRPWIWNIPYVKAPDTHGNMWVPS
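E. coli-derived human Tdp1, 1 nM final. Cpd preinc 15 min RT; substrate 15 nM final, 5 min RT; AS bead mix 10 ug/ml final, 10 min RT. Signal loss = tyrosine-FITC cleavage. No-enzyme wells = max signal.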
Six1-Eya2 blk: blocks human Six1 binding to Eya2 | Q15475+O00167 | 0.56% of 360,000 active | AlphaScreen GST-Six1/His-Eya2 binding, biochemical; stronger effect = lower value | activity change, % (no concentration beside the values); in the data active = activity change below about -65%; inconclusive = mostly about -30% to -63%
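Six1/Eya2 binding was read as AlphaScreen signal after compounds were pinned into GST-Six1 plus His-tagged Eya2 (5X stock 250/500 nM) in pH 8.0 Tris/NaCl/TCEP buffer, beads added, then incubated 1 h, 37 C, dark.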
DT40 TDP1 CPT: DT40-hTDP1 cell growth loss with CPT. chicken DT40 Tdp1-/-;hTDP1 cells + 20 nM CPT, ATP luminescence, 48 h. Potency, µM (doses to about 46.2 µM), without a hit: at the highest dose activity change, negative = growth inhibition, usual class: inhibitors. AID 686979. 12% of 420,000 active; note: potency is the fitted concentration of half-maximal effect; nearly all actives have a fitted effect of over 55% in size
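Chicken DT40 Tdp1-/- cells complemented with human TDP1, 400 cells/well, exposed to compounds plus 20 nM camptothecin for at least 48 h at 37 C; viability read as ATP content by CellTiter-Glo luminescence.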
CtBP-E1A blk: blocks the CtBP interaction with E1A; AID 651724; AlphaScreen GST-E1A/His-CtBP binding, 1536-well; stronger effect = lower value; 0.49% of 340,000 active; activity change, % (no concentration beside the values); in the data active = activity change below about -65%; inconclusive = mostly about -30% to -63%
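GST-E1A and His-tagged CtBP (125 nM each as 5X stock) were preincubated with pin-transferred compound for 2 h at 37 °C in the dark, then glutathione donor and nickel acceptor beads were added for 1 h before AlphaScreen reading.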
Active calls of the source: *; u = inconclusive; x = no result shown. Only some compounds are listed: those with a hit (about 18% of all), similar ones and a draw of the others. Unless noted, calls come from the whole dose curve; as a rule, active = well fitted curve in the direction sought with a large enough effect; inconclusive = small, poorly fitted or top-dose-only effect, or another doubt; inactive = no such curve, though single readings can be large; an effect the other way counts as inactive or inconclusive. % is set by controls: 0 for no effect and ±100 for the full control effect.

SMILES	IL1B secr inh	DT40 TDP1 no CPT	TDP1 inh	Six1-Eya2 blk	DT40 TDP1 CPT	CtBP-E1A blk
O=C(Nc1ccc2c(c1)OCO2)C1CCCN(S(=O)(=O)c2cccs2)C1 (stereo not drawn)	-10	u	2%	-14	16µM*	-14
CCC(=O)Nc1ccc2c(c1)OC[C@@H](C)N(Cc1cccc(F)c1)C[C@@H](C)[C@@H](OC)CN(C)C2=O	4	23µM*	x	8	u	8
CSCCC(N=C(NS(=O)(=O)c1ccccc1)c1ccccc1)C(=O)O (stereo not drawn)	2	0%	x	2	-22%	10
CCOc1ccc(NC(=O)CSc2nc3c(oc4ccccc43)c(=O)n2CCOC)cc1	x	-13%	-1%	x	-30%	x
CCCN(CC(=O)Nc1ccccc1OC)C(=O)c1ccc2ncsc2c1	-18	9%	2%	2	-9%	-6
CCOC(=O)c1cc2c(=O)n3ccccc3nc2n(CC2CCCO2)c1=NC(=O)c1cccc(C)c1 (stereo not drawn)	x	5.8µM*	-3%	x	5.2µM*	x
COc1ccc(NC(=O)C2(C)CCN2C(=O)Cc2ccccc2)cc1OC (stereo not drawn)	4	u	x	4	u	8
CCCc1cc2c(-c3ccccc3)cc(=O)oc2cc1OCc1ccc(C(=O)O)o1	14	-2%	-3%	-5	21%	x
COc1ccc(NCc2ccc([N+](=O)[O-])s2)c(OC)c1	-8	u	12%	-9	16µM*	-24
COc1ccc(-c2cn(-c3ccc(C)cc3C)c(=S)[nH]2)cc1OC	17	21µM*	x	-11	u	-26
CC1CCCCN1c1cc(C#N)c(C#N)cc1[N+](=O)[O-] (stereo not drawn)	-6	-24%	2%	-19	18µM*	-3
Cc1ccc(N(CC(=O)NCc2ccco2)C(=O)CNS(=O)(=O)c2ccc(F)cc2)c(C)c1	-95*	-15%	4%	-5	-7%	-23
Cc1nc2ccccn2c1C(=O)N/N=C/c1ccc([N+](=O)[O-])o1	28	5.8µM*	u	u	2.9µM*	x
CCc1ccc2[nH]c(=O)c(CN(Cc3ccccc3)C(=O)Nc3ccccc3OC)cc2c1	-59*	u	3%	-16	u	-11
CCN(CC)c1ccc(NC(=O)CN2C(=O)CSc3ncccc32)c(C)c1	11	7.3µM*	1%	3	5.2µM*	3
Cc1nc2c(C)cccc2cc1C(=O)N/N=C/c1cccnc1	-67*	6.5µM*	3%	-4	5.2µM*	-17
COc1ccc(-n2sc3ccc(F)cc3c2=O)cc1	-106*	2.6µM*	0%	-16	2.6µM*	-9
CCN1CCCC1CNC(=O)c1cc2c(C)nc3ccccc3c2o1 (stereo not drawn)	x	-28%	6%	2	-1%	5
CN(C)c1nc(Oc2ccc(=O)[nH]n2)nc(N2CCOCC2)n1	0	-15%	0%	7	-6%	-1
N#Cc1ccc2c(c1)NC(=O)C1CCCN21 (stereo not drawn)	20	u	7%	4	-2%	11
C=CCC[C@@H](Cc1ccc(F)cc1)C(=O)OC[C@H](Cc1c[nH]c2ccccc12)NC(=O)[C@H](CC=C)CC(=O)NCCO	-57*	u	3%	5	u	5
COc1ccc(/C=N\NC(=S)SCN2C(=O)C3CCC(C)(C2=O)C3(C)C)cc1 (stereo not drawn)	6	-25%	x	-9	-22%	-13
Cc1cc(C(F)F)n2nc(C(=O)Nc3cccc(S(=O)(=O)N4CCOCC4)c3)nc2n1	-2	-17%	0%	-6	-3%	-3
O=C(Cn1c(=O)oc2ccccc21)Nc1ccc(C(=O)O)cc1	x	-14%	5%	x	-5%	x
CN(Cc1ccccc1)C(=O)Cn1ncc2c3ccccc3n(Cc3cccc(Cl)c3)c2c1=O	x	u	3%	x	u	x
SMILES	IL1B secr inh	DT40 TDP1 no CPT	TDP1 inh	Six1-Eya2 blk	DT40 TDP1 CPT	CtBP-E1A blk
CCOC(=O)c1[nH]c2ccc(Br)cc2c1NC(=O)CCN1CCCC(C)(C)C1	-11	26µM*	0%	0	u	-20
Cc1ccc(C(=O)N2CCc3cc(CNC(=O)COc4ccccc4)ccc32)cc1	x	12µM*	3%	x	13µM*	x
Cc1cccc(NC(=O)N2CCC(n3c(C)nc4cccnc43)CC2)c1	x	u	6%	x	-3%	x
COc1cccc(C(=O)Nc2ccc(N3CCN(Cc4ccccc4)CC3)cc2)c1	u	u	2%	-17	u	-7
Cc1c(NC(=O)C(C)OC(=O)c2cc(-c3cccc4ccccc34)nc3ccccc23)c(=O)n(-c2ccccc2)n1C (stereo not drawn)	u	u	2%	-3	-17%	-13
CC1(C)CC(=O)C=C(c2ccc(I)cc2)C1	-74*	u	-6%	-2	-9%	-10
C[C@]12CCC(=O)C[C@@H]1CC[C@@H]1[C@@H]2CC[C@]2(C)C=CC[C@@H]12	44	u	4%	2	28%	6
Cc1ccccc1OCC(=O)NCC(=O)OCC(=O)c1ccc([N+](=O)[O-])cc1	u	11µM*	0%	7	26µM*	8
CCC1(C)NC(=O)N(CC(=O)N2CCC(Cc3ccccc3)CC2)C1=O (stereo not drawn)	5	-24%	1%	-2	-20%	0
Cc1ccc(CNC(=O)c2ccc(N3CCC4(CC3)CC(c3ccccc3)=NO4)c(N)c2)cc1	40	u	x	4	2.6µM*	1
CCN(CC)S(=O)(=O)c1ccc(C)c(NC(=O)Cc2ccc(S(=O)(=O)N3CCOCC3)s2)c1	3	21µM*	4%	-21	u	21
CCOC(=O)c1sc(C)c2c(=O)n(Cc3ccc(Cl)cc3)c(C)nc12	0	16µM*	-1%	7	23µM*	0
COc1ccc(-c2nc3ccc(Cl)cn3c2Cc2ccc(C)cc2)cc1OC	-16	u	x	-1	u	-1
Cc1cc(Cl)cc(Br)c1OCCCNCC(C)O (stereo not drawn)	-6	u	5%	-2	-7%	3
Cc1sc(Cc2nc(O)cs2)nc1-c1ccccc1	65	-27%	14%	-1	u	x
COc1ccc(S(=O)(=O)N2CCN(c3ccc4nnc(-c5ccccc5)n4n3)CC2)cc1	0	u	7%	u	12µM*	-2

Bioassay records (PubChem)
